# Data: PubChem BioAssay AID540256 (National Center for Advancing Translational Sciences (NCATS), 2011)
# In all, about 300,000 compounds went through this assay and about 3,700 (1.2%) were called active. Not shown: some 20% with an inconclusive outcome. Calls come from the whole dose curve; tested in HEK293 cells. What follows is part of a selection rich in actives, with near analogues and random picks from the rest.
# Experiment: qHTS for Inhibitors of binding or entry into cells for Lassa Virus; note: nearly all actives have a fitted effect of over 50% in size
# Conditions: Lassa virus pseudotype entry inhibition, cell reporter; series mostly up to 37.9 µM; activity change, negative = inhibition: at the top concentration
# % is set by controls: 0 for no effect and ±100 for the full control effect; potency is the fitted concentration of half-maximal effect.
Structure (SMILES),"activity change, negative = inhibition",Potency
O=C(Nc1ccccc1F)c1ccc2c(c1)OCO2,-20.6% [at 46.1 µM] (inactive),–
CN1CCCC(OC(=O)COc2ccc(Br)cc2)C1 (stereo not given),-3.81% (inactive),–
Cc1ccc(SCCC(=O)OCC(=O)Nc2ncc(Cl)cc2Cl)cc1,-0.403% (inactive),–
NC(=O)c1nsc(C(=O)N(CCCN2CCOCC2)C(C(=O)NC2CCCCC2)c2ccc(Cl)cc2)c1N (stereo not given),-6.35% [at 46.1 µM] (inactive),–
CC(C(=O)NC1CCCC1)N1CCN(S(=O)(=O)c2ccccc2Cl)CC1 (stereo not given),-29.2% (inactive),–
O=C(Nc1nc2ccc([N+](=O)[O-])cc2s1)c1ccc(S(=O)(=O)N2CCCc3ccccc32)cc1,–,12.6 µM (active)
Cc1noc(COc2ccccc2OCC(O)CNC(C)(C)C)n1 (stereo not given),-8.37% (inactive),–
CCN(CC)c1ccc(S(=O)(=O)N2CCCCC2)cc1NC(=O)C1=COCCO1,-10.3% (inactive),–
Cc1cccc(N=C2NN=C(c3c[nH]c4ccccc34)CS2)c1,–,14.6 µM (active)
COCCN(C(=O)C(C)N1C(=O)c2ccccc2C1=O)c1c(N)n(CC(C)C)c(=O)[nH]c1=O (stereo not given),10.8% (inactive),–
CC(CC(=O)N1CCN(c2ccccc2)CC1)S(=O)(=O)c1ccc2c(c1)NC(=O)CS2 (stereo not given),-3.54% [at 46.1 µM] (inactive),–
O=C(Nc1nc2ccc([N+](=O)[O-])cc2s1)c1ccncc1,27.1% [at 46.1 µM] (inactive),–
CCc1cccc(NC(=O)CCC(=O)O)c1,7.85% (inactive),–
CCCCOc1ccc(N(CC(=O)NCC2CCCO2)C(=O)CCC(=O)Nc2cc(C)ccn2)cc1 (stereo not given),–,23.1 µM (active)
Cc1ccc2c(c1)C1CN(C)CCC1N2S(=O)(=O)c1cccc(F)c1 (stereo not given),3.79% (inactive),–
O=C1c2ccccc2C(=O)c2c1cccc2N1CCN(C/C=C/c2ccccc2)CC1,-2.1% (inactive),–
CCC1([N+](=O)[O-])COC(c2ccc(C(C)C)cc2)OC1 (stereo not given),0.913% [at 46.1 µM] (inactive),–
CCC(C(=O)Nc1cc(OC)ccc1OC)n1c(=O)c(C(F)(F)F)nc2ccccc21 (stereo not given),1.55% [at 46.1 µM] (inactive),–
O=C(CSc1nc2[nH]ncc2c(=O)n1-c1ccccc1)N1CCCc2ccccc21,13.2% (inactive),–
CCOc1cc2ccccc2cc1C(=O)Nc1ccccn1,12% [at 46.1 µM] (inactive),–
CCOc1ccc(NC(=O)CCc2c(C)nn(-c3ccc(N4CCCC4)nn3)c2C)cc1,3.23% [at 46.1 µM] (inactive),–
CCOC(=O)N1CCC(NC(=O)c2cnn(-c3cccc(C)c3)c2C2CCN(C(=O)OC(C)(C)C)CC2)CC1,8.41% [at 46.1 µM] (inactive),–
CCCn1nc(C(=O)OCc2nc(N)nc(Nc3ccccc3C)n2)c2ccccc2c1=O,0.474% (inactive),–

Structure (SMILES),"activity change, negative = inhibition",Potency
Cc1ccc(-n2ncc3c2CC(C)(C)CC3NC(=O)Cc2c(C)noc2C)cc1 (stereo not given),-1.13% (inactive),–
O=C(COC(=O)C1CCCO1)Nc1nc(-c2ccc(F)cc2)cs1 (stereo not given),-0.186% [at 46.1 µM] (inactive),–
CCN(CC)S(=O)(=O)c1ccc(N(C)CCc2ccc(OC)c(OC)c2)nc1,-22.4% (inactive),–
CC(C)CN1CC(C)C(=O)N(c2ccccc2)C1=S (stereo not given),16.6% [at 46.1 µM] (inactive),–
CCc1nnc(SCc2c(F)cccc2Cl)c2cc3sccc3n12,-13.9% [at 46.1 µM] (inactive),–
Cc1c(CCO)c(=O)[nH]n1C(=O)c1c(F)cccc1F,–,4.11 µM (active)
Cc1ccsc1C(=O)OCC(=O)c1cc(C)n(CC2CCCO2)c1C (stereo not given),–,2.59 µM (active)
COc1cc(Cl)c(C)cc1NC(=O)CN1CCCCCC1,-0.418% (inactive),–
O=C(CC(=O)c1cccnc1)c1ccccc1,-17.8% [at 46.1 µM] (inactive),–
COc1cc2c(cc1OC)CN(C(=O)c1cc(S(=O)(=O)N3CCCCC3)ccc1Cl)CC2,-0.858% [at 46.1 µM] (inactive),–
COC(=O)c1ccccc1NC(=O)C(Cc1ccccc1)N1Cc2ccccc2C1=O (stereo not given),-19.6% [at 46.1 µM] (inactive),–
O=C1c2ccccc2C(=O)C1C(=O)C1CC1,12.7% [at 46.1 µM] (inactive),–
COc1cc(C(=O)CCc2ccc3c(c2)OCO3)cc(OC)c1OC,-0.612% [at 46.1 µM] (inactive),–
Cc1cc(NC(=O)CCC(=O)N(CC(=O)NCC2CCCO2)c2ccccc2C)no1 (stereo not given),-4.64% (inactive),–
Cc1cc(Br)ccc1NC(=O)c1cnc(N2CCN(c3ccccn3)CC2)c2ccccc12,–,16.4 µM (active)
CCOc1cc(N2CCOCC2)c(OCC)cc1NC(=O)COc1cccc2cccnc12,–,6.31 µM (active)
O=C(c1ccccc1)N1CCN(C(=O)c2cc3nc(-c4ccccc4)cc(C(F)(F)F)n3n2)CC1,–,11.2 µM (active)
O=C(COC(=O)c1ccc2c(c1)OCCO2)NCc1ccccc1Cl,-12.6% [at 46.1 µM] (inactive),–
Cc1nc(/N=C(\N)NC(=O)NC2CCCCC2)nc2ccccc12,–,22.4 µM (active)
CSc1ncccc1C(=O)NCC(c1ccco1)N1CCCCC1 (stereo not given),1.83% (inactive),–
COc1cc(C2C(C(=O)c3cccs3)=C(O)C(=O)N2CCN2CCOCC2)ccc1OCCC(C)C (stereo not given),-8.18% [at 46.1 µM] (inactive),–
O=C(Nc1ccccc1C(=O)O)c1cc(S(=O)(=O)N2CCCCC2)cs1,-14.1% (inactive),–
